Compound activity from PubChem BioAssay.
Compounds with a hit are over-represented: about 0.78% of the library has one in this group of screens.
RGS8-Gao reg: human RGS8-Galphao interaction regulation; multiplexed bead flow cytometry, RGS8-Galphao binding; actives lie on both sides; response (percent of control binding), % at 10 µM; 0.34% of 220,000 active; AID 1423; in the data active = response below about 60% or above about 140%; inactive = in between;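 also: Galphao activated as the GDP aluminium fluoride complex binding bead-coupled RGS8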
RGS4-Gao reg: modulates binding of RGS4 to human Galphao; binding response (% of control), % at 10 µM; P09471; Multiplexed bead flow cytometry; actives lie on both sides; 0.33% of 220,000 active; AID 1415; in the data active = binding response below about 49% or above about 150%; inactive = in between;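 also: fluorescent Galphao activated with aluminum fluoride binding bead-coupled RGS4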
RGS7-Gao: regulators of human RGS7-Galphao interaction. P09471. Multiplexed bead flow cytometry, RGS7-Galphao binding; actives lie on both sides. binding response (% of control), % at 10 µM. 0.35% of 220,000 active. AID 1439; in the data active = binding response below about 49% or above about 150%; inconclusive = no clear call, values can overlap the other calls; inactive = in between;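 also: fluorescent Galphao held in activated GDP-AlF4 state binding bead-coupled RGS7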
RGS16-Gao: modulates binding between human RGS16 and Galphao; O15492+P09471; bead-based flow cytometry RGS16-Galphao binding, fluorescence; actives lie on both sides; binding response (% of control), % at 10 µM; 0.38% of 220,000 active; AID 1441;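 also: Galphao activated by GDP with aluminum fluoride before binding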
RGS-Gao: regulators of human RGS4-Galphao interaction | RGS4–Galpha-o binding response, % at 10 µM | 99% of 1,600 active | multiplexed bead flow cytometry, RGS–Galpha-o binding | shares compounds with RGS16-Gao | AID 1504;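 also: fluorescently labeled Galpha-o bound to GDP with aluminium fluoride binding biotinylated RGS beads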
Target sequence (P09471 whole entry, looked up): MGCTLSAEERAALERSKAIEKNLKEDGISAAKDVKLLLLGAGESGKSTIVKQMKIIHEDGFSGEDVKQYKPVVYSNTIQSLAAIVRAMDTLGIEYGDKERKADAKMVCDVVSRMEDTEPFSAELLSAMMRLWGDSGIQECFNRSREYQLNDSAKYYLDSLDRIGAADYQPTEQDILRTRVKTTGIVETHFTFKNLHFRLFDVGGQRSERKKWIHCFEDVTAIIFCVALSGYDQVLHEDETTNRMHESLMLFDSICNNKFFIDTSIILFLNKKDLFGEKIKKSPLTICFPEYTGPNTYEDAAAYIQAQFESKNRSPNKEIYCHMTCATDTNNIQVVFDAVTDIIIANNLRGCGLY
Target sequence (P49798 whole entry, looked up): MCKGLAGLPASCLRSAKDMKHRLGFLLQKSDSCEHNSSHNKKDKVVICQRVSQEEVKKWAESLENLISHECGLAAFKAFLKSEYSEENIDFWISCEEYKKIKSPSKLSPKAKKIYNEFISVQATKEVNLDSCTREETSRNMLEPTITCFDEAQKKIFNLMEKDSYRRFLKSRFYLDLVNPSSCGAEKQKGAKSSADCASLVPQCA
Biotin-avidin: counter-screen: compounds disrupting biotin binding to avidin beads; streptavidin beads, fluorescein-biotin binding, flow cytometry; 1,700 tested, under 10 active; inhibition, % at 10 µM; shares compounds with RGS16-Gao;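 active = inhibition above 50%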;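 also: median green fluorescence of gated singlet beads compared with DMSO control wells; 0% = DMSO wells and 100% = complete loss of bead fluorescence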
RGS8-Gao confirm: confirmation of regulators of human RGS8-Galphao interaction; shares compounds with RGS16-Gao; bead-based flow cytometry RGS8-Galphao binding, fluorescence; actives lie on both sides; binding response (% of control), % at 10 µM; 3% of 1,700 active; in the data active = binding response below about 72% or above about 130%; inactive = in between;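 also: Galphao activated as GDP AlF4 complex before binding bead RGS8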
RGS7-Gao single: RGS7-Galphao interaction regulation, single point confirmation; 7.8% of 1,700 active; bead-based flow cytometry RGS7-Galphao binding; actives lie on both sides; shares compounds with RGS16-Gao; AID 1837; response (percent of control binding), % at 10 µM; in the data active = response below about 75% or above about 130%; inactive = in between;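 also: fluorescent Galphao activated with GDP and aluminum fluoride binding bead-coupled RGS7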
RGS16-Gao single: RGS16-Galphao interaction regulation, single point confirmation. shares compounds with RGS16-Gao. response (% of control binding), % at 10 µM. 4% of 1,700 active. bead-based flow cytometry, RGS16-Galphao binding; actives lie on both sides; in the data active = response below about 74% or above about 130%; inactive = in between;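 also: Galphao activated as the GDP aluminium fluoride complex binding bead-coupled RGS16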
RGS4-Gao confirm: confirmation of regulators of human RGS4-Galphao interaction; shares compounds with RGS16-Gao; RGS4-Galphao binding, multiplexed bead flow cytometry; actives lie on both sides; binding response (% of control), % at 10 µM; 4% of 1,700 active; AID 1840; in the data active = binding response below about 74% or above about 130%; inactive = in between
RGS19-Gao conf: RGS19-Galphao interaction regulation, single point confirmation; AID 1841; response (percent of control binding), % at 10 µM; bead-based flow cytometry RGS19-Galphao binding; actives lie on both sides; 5% of 1,700 active; shares compounds with RGS16-Gao; in the data active = response below about 50% or above about 160%; inactive = in between;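 also: 100% = no compound control and 0% = blank background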
Target sequence (P09471 whole entry, looked up): as the sequence (P09471 whole entry, looked up) above
Target sequence (P49795 whole entry, looked up): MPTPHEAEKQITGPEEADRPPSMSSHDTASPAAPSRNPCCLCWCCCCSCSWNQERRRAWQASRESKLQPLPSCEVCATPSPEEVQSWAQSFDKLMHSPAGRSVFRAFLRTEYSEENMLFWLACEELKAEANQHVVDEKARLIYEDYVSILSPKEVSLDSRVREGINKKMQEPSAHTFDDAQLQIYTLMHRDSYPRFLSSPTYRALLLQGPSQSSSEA
An asterisk follows results filed as active; i = inactive; ? = inconclusive; . = no result shown; [ ] = another dose, or the depositor's remark. Unless noted, no rule for the calls is given here.

SMILES | RGS8-Gao reg | RGS4-Gao reg | RGS7-Gao | RGS16-Gao | RGS-Gao | Biotin-avidin | RGS8-Gao confirm | RGS7-Gao single | RGS16-Gao single | RGS4-Gao confirm | RGS19-Gao conf
Cc1c(Cl)cccc1NC(=O)CC(C(=O)O)C1CCCO1 (stereo not drawn) | 147.6*[activator] | 136.4 | 129.8 | 322.6 | 136.4* | -1.3 | 106.5 | 113.0 | 108.9 | 106.4 | 96.1
O=C(NC(=S)Nc1ccc(N2CCOCC2)cc1)c1ccc2c(c1)OCCO2 | 98.9 | 97.1 | 98.0 | 97.7 | . | . | . | . | . | . | .
CSc1nnnn1-c1c(C)cccc1C | 101.3 | 99.2 | ? | 99.6 | . | . | . | . | . | . | .
O=c1[nH]cnc2c1oc1ccccc12 | 143.1*[activator] | 116.7 | 106.2 | 296.8 | 116.7* | -0.2 | 103.4 | 104.8 | 104.1 | 105.6 | 103.6
CC(=O)c1cc(C#N)c(SCC(=O)OC(C)C)nc1C | 103.3 | 99.3 | 96.7 | 101.2 | . | . | . | . | . | . | .
Cc1nn(C)c(C)c1CNC(=O)c1nn2c(c1Cl)NC(c1cccs1)CC2C(F)(F)F (stereo not drawn) | 102.6 | 95.5 | 100.3 | 97.2 | . | . | . | . | . | . | .
O=[N+]([O-])c1ccc(COc2ccccc2/C=N/O)cc1 | 72.9 | 89.2 | 90.7 | 22.5* | 89.2* | -0.4 | 105.7 | 106.8 | 105.4 | 107.5 | 99.2
COc1ccc(NC(=O)CNS(=O)(=O)c2ccc(Cl)cc2)cc1 | 105.2 | 103.2 | 104.2 | 104.8 | . | . | . | . | . | . | .
CCN(CC)C(=O)c1ccc(S(=O)(=O)NCc2cccnc2)cc1 | . | . | . | . | . | 1.7 | 101.2 | 122.2 | 106.1 | 108.5 | 117.8
Cc1n[nH]c(C)c1Sc1ccccc1[N+](=O)[O-] | 98.8 | 98.6 | 95.3 | 103.5 | . | . | . | . | . | . | .
Nc1nnc(SCC(=O)OCC(=O)NC23CC4CC(CC(C4)C2)C3)s1 | 13.5* | 18.5* | ? | 7.7* | . | 0.2 | 106.5 | 108.5 | 106.9 | 104.6 | 96.7
CN(C)S(=O)(=O)c1ccc2[nH]cc(/C=C/c3nc4ccccc4c(=O)n3-c3ccccc3)c2c1 | 102.3 | 101.3 | 100.7 | 98.9 | . | . | . | . | . | . | .
COc1ccc(/C=C/c2nnc(NC(C)=O)s2)cc1 | 109.6 | 157.6*[activator] | ? | 143.7 | . | -1.6 | 100.5 | 105.6 | 100.8 | 101.7 | 106.2
CCC(C(=O)OCC(=O)Nc1cc(C)ccc1OC)c1ccccc1 (stereo not drawn) | 100.6 | 103.1 | ? | 103.5 | . | . | . | . | . | . | .
Cc1cc(N2CCN(c3ccccc3)CC2)nc(-c2ccccc2O)n1 | 89.6 | 38.3* | 83.6 | -548.8 | . | 1.1 | 100.2 | 105.5 | 103.1 | 102.5 | 106.1
O=C(CSc1ccc2ccccc2n1)NCc1ccc2c(c1)OCO2 | 14.0* | 20.5* | ? | 10.6* | . | -3.6 | 102.6 | 106.5 | 105.6 | 102.5 | 101.4
COc1cc2c(cc1OC)C(C)=NC1(CCCCC1)C2 | 98.1 | 97.1 | ? | 98.6 | . | . | . | . | . | . | .
Cc1ccc(N(CC(=O)N2CCN(C3CCCCC3)CC2)S(=O)(=O)c2cccnc2)cc1 | 134.7 | 109.0 | 108.1 | 259.8*[activator] | 109.0* | . | . | . | . | . | .
O=C(Nc1ccc(Cl)c(Cl)c1)Nc1ccccc1O | 38.7* | 13.2* | ? | 16.5* | . | -1.1 | 94.5 | 70.3* | 86.8 | 85.4 | 65.6
CC(=O)c1c(C(C)=O)c(C)n(NC(=O)c2ccc(Cl)cc2)c1C | 107.8 | 193.8*[activator] | 163.0*[activator] | 174.3 | . | -1.3 | 109.4 | 111.7 | 110.2 | 111.5 | 123.5
CCOCC(=O)Nc1c(C)n(C)n(-c2ccccc2)c1=O | 102.1 | 105.5 | 106.3 | 106.8 | . | . | . | . | . | . | .
CCC1CCC2(CC1)NC(CO)(CO)CO2 (stereo not drawn) | 144.6*[activator] | 115.2 | 119.1 | 318.1 | 115.2* | -0.4 | 106.8 | 105.5 | 109.2 | 105.6 | 100.0
O=C(N[C@@H](Cc1ccc(O)cc1)C(=O)O)c1ccc(C(F)(F)F)cc1 | 104.6 | 138.4 | 152.2*[activator] | 122.8 | 138.4* | 0.0 | 97.4 | 97.5 | 99.2 | 100.7 | 106.3
C=CCn1c(O)c(N=NC(=O)OCC)c2ccccc21 | 102.4 | 100.4 | 101.1 | 107.0 | . | . | . | . | . | . | .
CN(C)/C=N/c1c(C#N)cnn1-c1ccc(C(F)(F)F)cn1 | 69.7 | 60.6 | 70.1 | -121.6* | 60.6* | 3.9 | 105.2 | 82.9 | 102.4 | 90.2 | 64.5
SMILES | RGS8-Gao reg | RGS4-Gao reg | RGS7-Gao | RGS16-Gao | RGS-Gao | Biotin-avidin | RGS8-Gao confirm | RGS7-Gao single | RGS16-Gao single | RGS4-Gao confirm | RGS19-Gao conf
Cc1ccc(S(=O)(=O)N(CC(=O)N2CCCCCC2)c2ccccc2)cc1 | 101.0 | 99.8 | 98.5 | 101.3 | . | . | . | . | . | . | .
O=c1c2ccccc2sn1-c1ccccc1 | 17.8* | 78.5 | 91.2 | -5.3* | 78.5* | -2.3 | 24.6* | 85.4 | 0.1* | 78.2 | -0.4*
Cc1occc1C(=O)Nc1cccc(C(F)(F)F)c1 | 103.4 | 107.1 | 104.3 | 111.1 | . | . | . | . | . | . | .
CC(C(=O)NC(=O)NCc1ccccc1)N1C(=O)c2ccccc2C1=O (stereo not drawn) | . | 139.9 | . | . | . | -0.3 | 98.1 | 97.0 | 95.8 | 97.9 | 106.2
O=C(c1cnccn1)N(Cc1cccs1)C1(C(=O)NC2CCCC2)CCCCC1 | 81.1 | 91.1 | 95.8 | 51.6 | . | . | . | . | . | . | .
CC(=O)c1cc(C#N)c(SCC(=O)OC(C)(C)C)nc1C | 102.8 | 116.5 | 183.1*[activator] | 108.6 | 116.5* | 0.6 | 97.1 | 97.2 | 95.9 | 99.2 | 86.0
Cc1ccc(-n2cccc2/C=C2/C(=N)N3C(=NC2=O)SN=C3S(C)(=O)=O)cc1 | 94.3 | 81.8 | 83.8 | 84.5 | . | . | . | . | . | . | .
CSc1ccc(NC(=O)N2CC=C(n3c(=O)[nH]c4ccccc43)CC2)cc1 | 102.1 | 102.8 | 101.3 | 104.3 | . | . | . | . | . | . | .
COc1ccc(-n2nc(C(=O)NCC(=O)N3CCN(c4ccccn4)CC3)c3ccccc3c2=O)cc1Cl | 104.1 | 100.3 | 101.8 | 100.2 | . | . | . | . | . | . | .
COc1cccc(-n2c(SCC(=O)OC(C)C)nnc2-c2cccnc2)c1 | 90.2 | 95.1 | 93.2 | 68.8 | . | . | . | . | . | . | .
Cc1sc2nc(CN3CCOCC3)nc(N3CCOCC3)c2c1C | 142.7*[activator] | 115.6 | 117.1 | 413.2 | 115.6* | 0.1 | 103.6 | 105.1 | 103.4 | 103.3 | 102.0
O=C(C(Cc1ccccc1)n1cccc1)N1CCCCC1 (stereo not drawn) | 100.7 | 101.8 | 100.1 | 101.8 | . | . | . | . | . | . | .
COc1ccc(N2CCN(C(CNC(C)=O)c3ccco3)CC2)cc1 (stereo not drawn) | 102.8 | 107.2 | 106.5 | 108.2 | . | . | . | . | . | . | .
COc1ccc2c(CC(=O)OCC(=O)Nc3cccc(S(N)(=O)=O)c3)coc2c1 | 100.9 | 98.6 | ? | 94.0 | . | . | . | . | . | . | .
